Data reported in PubChem BioAssay AID651597 (National Center for Advancing Translational Sciences (NCATS), 2012).
About 390 (35%) of roughly 1,100 compounds were called active. Roughly 30% stayed inconclusive and do not appear here. The call rests on the fitted dose curve; in most records, active means well fitted inhibition curve with a large enough effect; inconclusive means small, poorly fitted or top-dose-only effect; inactive means flat fitted curve, though single readings scatter. Some of the results follow. Where a call stands in place of a potency, no number is given.

target: Luciferin 4-monooxygenase (Photinus pyralis) (UniProt P08659); assay: qHTS of Nrf2 Activators: Hit Validation in Secondary FLuc Assay; conditions: firefly luciferase inhibition counter-screen, luminescence; series mostly up to 57.5 µM; further: nearly all actives have a fitted effect of over 65% in size
Method in brief: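 Purified firefly luciferase is tested for inhibition by compounds in the presence of its substrates, ATP and D-luciferin, each at Km. Inhibition marks likely false positives arising from reporter-enzyme stabilization.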
Potency means the concentration at half of the fitted maximal effect.

SMILES | Potency
N/C(=N\OC(=O)c1ccccc1Cl)c1ccncc1 | 4.78 µM (active)
Cc1ccc(C(=O)N/N=C/c2ccc(-c3ccc(Br)cc3[N+](=O)[O-])o2)o1 | 3.79 µM (active)
Cc1ccc(O)c(NC(=O)c2cccc(NC(=O)c3ccco3)c2)c1 | 12 µM (active)
COc1ccccc1NC(=O)c1cc(Cl)nc2ccccc12 | inactive
Cc1cccn2c(=O)c(C=NCCO)c(NCc3ccco3)nc12 | inactive
O=C(Nc1nccc(-c2cccs2)n1)c1cccs1 | 10.7 µM (active)
Oc1ccccc1C=NN=C1c2ccccc2-c2ccccc21 | 4.26 µM (active)
FC(F)(F)c1cc(-c2ccco2)nc(-n2nnc3ccccc32)n1 | inactive
Cc1ccc(-c2nc3cccnc3s2)cc1NC(=O)c1ccco1 | 8.49 µM (active)
O=C1N/C(=C\c2ccsc2)C(=O)N1Cc1ccc(F)cc1 | inactive
COc1ccccc1NC(=O)/C=C\c1ccco1 | 10.7 µM (active)
CC(=NNC(=O)CSc1nc2ccccc2o1)c1ccco1 | inactive
COc1ccc(Cl)cc1NC(=O)c1cc(-c2ccco2)on1 | inactive
O=C(Nc1nnc(-c2cccs2)s1)C1CC1 | inactive
O=c1oc2ccc(Br)cc2cc1-c1nc2ccccc2o1 | inactive
COc1cc2c(cc1Cl)/C(=C\CCN(C)C)c1ccccc1S2 | inactive
Cn1c(/N=C(\N)c2ccccc2)nc2ccccc21 | 1.35 µM (active)
CN1CCN(C(=O)/C=C/c2ccc([N+](=O)[O-])o2)CC1 | inactive
Cc1ccc(S(=O)(=O)C=CS(=O)(=O)c2ccc(C)cc2)cc1 | 0.379 µM (active)

SMILES | Potency
O=C(NCC1CCCO1)c1ccc([N+](=O)[O-])o1 (stereo unspecified) | inactive
O=C1C(=Cc2cccc(Cl)c2)Cc2ccccc21 | 1.07 µM (active)
COc1ccc(Cl)cc1NC(=O)c1cc(-c2ccccc2O)n[nH]1 | inactive
O=[N+]([O-])c1cnccc1-n1nnc2ccccc21 | inactive
COc1cccc(/C=C2/CCC(CN(C)C)C2=O)c1 (stereo unspecified) | 1.51 µM (active)
COC(=O)c1ccccc1NC(=O)/C=C/c1ccco1 | 8.49 µM (active)
Oc1ccccc1-c1csc(-c2ccccc2)n1 | 1.69 µM (active)
Cc1cccc(NC(=S)NC(=O)c2cccs2)n1 | 12 µM (active)
COC(=O)c1scc(C)c1NC(=O)c1ccc(Cl)cc1 | inactive
Cc1ccc(C)c(-c2nnc(NC(=O)c3ccc([N+](=O)[O-])o3)o2)c1 | inactive
CCCS(=O)(=O)c1nc(S(=O)(=O)c2ccc(C)cc2)c(N2CC(C)OC(C)C2)s1 (stereo unspecified) | inactive
Cc1cc(N2CCOCC2)n2nc(-c3cccc(F)c3)cc2n1 | inactive
O=C(NNC(=O)C12CC3CC(CC(C3)C1)C2)c1cccc([N+](=O)[O-])c1 | inactive
O=C1/C(=C\c2ccco2)NC(=S)N1c1ccccc1 | 8.49 µM (active)
CCOc1cc2c(c3c1C(c1ccccc1)N(S(=O)(=O)c1ccc(C)cc1)C3)C(=O)C=CC2=O (stereo unspecified) | 0.601 µM (active)
Cc1nn(-c2cccc(C(F)(F)F)c2)c(=O)c2ccccc12 | inactive
O=C1S/C(=C\C=C\c2ccco2)C(=O)N1c1ccccc1 | 6.75 µM (active)
COc1ccc(OC)c2sc(NC(=O)CCS(=O)(=O)c3ccccc3)nc12 | inactive
O=C(Nc1nc2ccccc2[nH]1)c1ccc(Cl)c([N+](=O)[O-])c1 | 2.69 µM (active)

SMILES | Potency
Cc1sc2ncnc(SCc3ccco3)c2c1C | inactive
COc1ccc2oc3cc(Cl)ccc3c(=O)c2c1 | 1.69 µM (active)
COc1ccc(C(C)=O)cc1OCc1ccccc1 | inactive
O=C(CNC(=S)NC(=O)c1ccccc1Br)c1ccccc1 | inactive
O=C(Nc1ccc(Br)c(Cl)c1)c1ccco1 | 5.36 µM (active)
COC(=O)c1cc(S(=O)(=O)C(C)C)c(S(C)=O)s1 (stereo unspecified) | inactive
COC(=O)c1sccc1NC(=O)c1ccc(OC)c(OC)c1 | inactive
C/C(=N\Nc1ccccn1)c1cccs1 | 2.39 µM (active)
O=[N+]([O-])c1ccc(/C=N/N=C/c2ccc([N+](=O)[O-])o2)o1 | inactive
O=C1Nc2cccnc2N(C(=O)CCl)c2ccccc21 | inactive
Cc1noc(C)c1-c1ccc2ncnc(NCC3CCCCN3C)c2c1 (stereo unspecified) | inactive
Oc1ccc(NCc2cccc(OCc3ccc(F)cc3)c2)cc1 | 3.38 µM (active)
Cn1c(NCC2CCCCC2)nc2cc(-c3ccsc3)sc2c1=O | inactive
O=C(/C=C/c1ccco1)Nc1cccc(S(=O)(=O)N2CCOCC2)c1 | 13.5 µM (active)
O=C(Nc1ccc(OC(F)F)cc1)c1ncc(Cl)c(Cl)c1Cl | inactive
O=C(Nc1ccc(F)cc1)c1cc2ccccc2o1 | 0.953 µM (active)
N#C/C(=C\C=C\c1ccccc1[N+](=O)[O-])C(=O)NC1CCCCC1 | inactive
C/C(=N\NC(=S)Nc1cccc(C)c1)c1ccco1 | 7.57 µM (active)
